# Screens: PubChem, National Center for Advancing Translational Sciences (NCATS)
# Pf Dd2 growth – blocks in vitro growth of P. falciparum Dd2 | P. falciparum Dd2 growth, SYBR Green, 72 h | Potency, µM (series often up to 28.9 µM), for inactives: at the highest dose activity, negative = inhibition, most hits filed as inhibitors | 120,000 compounds, 4.3% hits; active = well fitted inhibition curve with a large enough effect;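 also: plate controls were DMSO vehicle for no effect and reference drug for full effect; nearly all actives have a fitted effect of over 65% in size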
#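 Infected erythrocytes (Dd2, 0.3% parasitemia, 2.5% hematocrit final) are added to compound in RPMI-1640/Albumax II medium, grown 72 h at 37C in low oxygen, then lysed with saponin/Triton-X containing SYBR Green and read by fluorescence.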
# An asterisk follows results filed as active; i = inactive; [ ] = dose if it differs, or a comment. This excerpt belongs to a sample that is enriched for hits. Potency is read from the fitted curve at half-maximal effect.
SMILES,Pf Dd2 growth
Cc1ccc(C)c(NC(=O)NCC2CCOCC2)c1,1.0%
COc1ccc(OC)c(C(O)Cn2ccn3nc(-c4cccs4)cc3c2=O)c1 (configuration not stated),-23.5%
O=C(c1ccccc1)N1CCC(Oc2ccccc2)C1 (configuration not stated),-4.2%
O=C(Cc1ccccc1F)Nc1ccc2c(N3CCCCC3)ncnc2c1,12.6µM*
O=C1Nc2ccccc2CN(Cc2ccc(Cl)cc2)C12CCNC2 (configuration not stated),10µM*
CC1CCCCN1CCNC(=O)c1ccc(Cn2c(SCc3ccccc3)nc3cccnc32)cc1 (configuration not stated),5.62µM*
Cc1cccc(NC(=O)Cn2c(N3CCc4ccccc4C3)nc(C)cc2=O)c1,-25.2%
OC[C@]12CCCN[C@@H]1CCN(Cc1cccc(-c3ccccn3)c1)C2,i
CN(Cc1ccc(-c2ccccc2)cc1)Cc1cccnc1,3.98µM*
COc1ccc(F)c(CN2CCCN3CCC[C@H]3C2)c1Cl,12.6µM*
COc1cccc2c1OCC(CNC(=O)CCc1cn3ccccc3n1)C2 (configuration not stated),9.8%
CN1CCOC[C@H]1c1ncc(-c2ccc(F)cc2F)[nH]1,i
CCc1cccc(NC(=O)Cn2cc(C(=O)c3ccncc3)c(=O)c3cc(C)c(C)cc32)c1,10µM*
O=C(c1ccno1)N1C[C@@H]2OCC(=O)N(Cc3ccccc3)[C@@H]2C1,57.7%[44.1 µM]
COc1ccc(-c2cn3cccnc3n2)cc1NC(=O)c1ccccc1C(F)(F)F,-6.9%
Cc1ccc(-n2ncc(C(=O)Nc3ccc4c(c3)OCO4)c2C2CCN(C(=O)OC(C)(C)C)CC2)cc1,-18.0%
O=C(N[C@H]1CCN2C(=O)c3cc(-c4ccc(F)cc4F)ccc3NC(=O)[C@H]12)c1cnccn1,-13.8%
CCN(CCn1cccn1)C(=O)c1csc2nc(-c3cccc(F)c3)cn12,-7.3%
N#Cc1cccc(C(=O)N2CCCCCCNC(=O)CC2)c1,6.0%
O=C(NCCc1nc2ccccc2n1Cc1ccc(Cl)cc1)c1ccccc1,8.7%
CCc1ccc(NC(=O)C2CCCN(S(=O)(=O)c3cccc4nsnc34)C2)cc1 (configuration not stated),-11.5%
COC(=O)[C@@H]1Cc2ncn(Cc3ccc(Cl)cc3)c2CN1S(=O)(=O)c1ccc(NC(C)=O)cc1,-7.1%
CN(CCC(C)(C)O)C(=O)c1cc2c(C(F)(F)F)nn(C)c2s1,-19.1%
Cc1ccccc1Cn1c(SCc2ccc(C(=O)NC3CCCCC3)cc2)nc2ccncc21,-16.5%
COc1ccccc1CNC(=O)c1ccc(CSc2nc3ccncc3n2Cc2cccc(F)c2)cc1,3.55µM*
SMILES,Pf Dd2 growth
Cc1cccc(C(C(=O)N2CCC(CCn3ccnc3C)CC2)N(C)C)c1 (configuration not stated),7.94µM*
O=C(C1CCC(CNS(=O)(=O)c2ccc(Br)s2)CC1)N1CCN(c2ccccc2)CC1 (configuration not stated),-5.9%
CCc1cccc(-n2nnnc2N2CCN(C(=O)Nc3ccc(C)c(Br)c3)CC2)c1,-16.7%
Cc1ccc(-n2nc(C(=O)N3CCN(c4ccccc4F)CC3)c(=O)n(C)c2=O)cc1,3.5%
CC(=O)Nc1ccc(CN2C(=O)OC3(CCN(Cc4ccc(C(C)C)cc4)CC3)C2(C)c2ccccc2)cc1 (configuration not stated),-13.7%
Cc1noc(-c2ccccc2Cl)c1C(=O)NCCCOC(C)C,i
COCCOC1CCN(C(=O)c2sc(C)nc2C)CC1,17.3%
COCCN1C(=O)c2ccccc2C(C(=O)NC2CCCCC2)C12CCCC2 (configuration not stated),-1.3%
COc1ccc(-c2cc(N3CCCC(NC(=O)c4ccc5[nH]ccc5c4)C3)n[nH]2)cc1 (configuration not stated),10µM*
O=C(Nc1ccccc1)Nc1ccc([C@H]2OCC(=O)N(Cc3ccccc3)[C@@H]2CO)cc1,i
CC(C)c1cc(C(=O)NCc2cccnc2Oc2cccc(C(F)(F)F)c2)n[nH]1,-11.9%
COc1ccc(CN2CCCC(CO)(CC3CC3)C2)c(F)c1 (configuration not stated),12.6µM*
CN(Cc1ccccc1)Cc1cc(C[C@@H]2CC[C@H](O)[C@@H](CNCc3ccccc3)O2)no1,1.78µM*
COc1ccc(CNC(=O)c2cc(C3CC3)nc3c2c(C)nn3-c2cccc(Cl)c2C)cc1,6.4%
COc1ccccc1CN1CCc2nc(C(=O)N3CCOCC3)oc2CC1,-6.5%[44.1 µM]
Cc1ccc(C(=O)NC2CCN(c3cc(C(F)(F)F)nc(C)n3)CC2)cc1,i
COCCN1C(=O)c2ccccc2C(C(=O)Nc2cccc(NC(C)=O)c2)C12CCCCC2 (configuration not stated),i
Cc1cc2cc(-c3c(C)noc3C)nc(NC3CC3)c2o1,-9.0%[44.1 µM]
O=C(O)c1cnc(-c2cc(NCc3ccccn3)nc3[nH]ccc23)c(Cl)c1,-3.3%
O=C(NC1CCCCC1)N[C@H]1CCN2C(=O)c3cc(-c4ccccc4)ccc3NC(=O)[C@H]12,8.3%[44.1 µM]
CC1=C[C@@H](CNC(=O)c2cncnc2)[C@H](C(C)C)C[C@H]1CC(=O)NC1CCCC1,-22.9%[44.1 µM]
COc1cccc(N2C(=O)NC(=NC3CCCCC3)C23CCCN(C(=O)c2ccccc2OC)C3)c1 (configuration not stated),-17.7%
O=C1NCCOCCN(S(=O)(=O)c2cccc3nsnc23)[C@@H]2CCCC[C@H]12,-22.5%
CNC(=O)c1noc([C@@H]2CC(F)(F)CN2C2CCOCC2)n1,11.7%
COc1ccccc1N1CCN(C(=O)C[C@@H]2O[C@H](CNC(=O)c3ccc(N(C)C)cc3)[C@@H](O)[C@H]2O)CC1,i
SMILES,Pf Dd2 growth
COC(=O)c1ccc2c(c1)N(CC(=O)Nc1ccc(OC)c(Cl)c1)C(=O)c1ccccc1S2,i
O=C(O)C1=NOC2CN(Cc3ccncc3)CC12 (configuration not stated),21.0%[44.1 µM]
Cn1ccc2c(C(=O)NCCc3cnc[nH]3)nc(-c3cccc(CO)c3)cc21,i
Cc1[nH]cnc1CN1CCNc2cc(-c3ccccc3)ncc2C1,i
CC1=C[C@@H](CO)[C@H](C(C)C)C[C@H]1Cc1nnc(Cc2c[nH]c3ccccc23)o1,i
COc1cccc2cc(-c3nnc(-c4ccc(Cl)cc4)o3)c(=O)oc12,52.4%
COc1ccc(C(=O)N2CCC3(CC2)NC(=O)N(c2cccc(F)c2)N3)cc1,11.2µM*
O=C([C@@H]1C[C@H](F)CN1S(=O)(=O)Cc1ccccc1Cl)N1CCCCC1,-15.6%
CCCCCN1C(C(=O)c2ccccc2)=C(NC(C)=O)c2ccccc2S1(=O)=O,23.6%
COCCN1C(=O)c2ccccc2C(C(=O)Nc2nc(C)c(C)s2)C12CCCCC2 (configuration not stated),3.55µM*
COc1cccc(CN2Cc3cc(NC(=O)c4cc(OC)cc(OC)c4)ccc3OCC2=O)c1,4.47µM*
CNC(=O)[C@@H]1C[C@@H](O)CN1C1CCN(C(=O)c2cccc(OC)c2)CC1,-6.4%
